Data as given in PubChem BioAssay (NCATS).
Inconclusive results are not listed. Where a call stands in place of a potency, no number is given. Values without a mark were called inactive. Active and inactive are the calls of the source. The call rests on the fitted dose curve.
Potency means the concentration at half of the fitted maximal effect.

Experiment: Primary qHTS for Huh7 cytotoxicity: counterscreen for inhibitors of MERS-S pseudotyped particle cell entry (AID 1479147)
Settings: cell viability read-out; series mostly up to 57.1 µM
With `C[C@H](N)C(=O)N[C@@H](C)C(=O)NC1[C@H]2CN(c3nc4c(cc3F)c(=O)c(C(=O)O)cn4-c3ccc(F)cc3F)C[C@@H]12` (stereo partly specified) the Potency was “inactive”. With `CC(C)(C)C(=O)OCOC(=O)[C@@H]1N2C(=O)[C@@H](NC(=O)[C@H](N)c3ccccc3)[C@H]2SC1(C)C` the Potency was “inactive”. For `C[C@]12CC[C@@H]3c4ccc(O)cc4CC[C@H]3[C@@H]1C[C@@H](O)[C@@H]2O`, the Potency was “inactive”. In the case of `COc1ccccc1N1CCN(CCCNc2cc(=O)n(C)c(=O)n2C)CC1`, the Potency is reported as “inactive”. For `CO/N=C(/C(=O)N[C@@H]1C(=O)N2C(C(=O)O)=C(Cn3nnc(C)n3)CS[C@H]12)c1csc(N)n1`, the Potency was “inactive”. For `CCCCC/C=C\C/C=C\CCCCCCCC(=O)NC(C)c1ccccc1` (stereo unspecified), the Potency was “inactive”. For `CC(C)C(=O)OCc1cccc(OC(=O)[C@@H]2N3C(=O)[C@@H](NC(=O)Cc4ccccc4)[C@H]3SC2(C)C)c1`, the Potency was “inactive”. With `CC1=C(CC(=O)O)c2cc(F)ccc2/C1=C\c1ccc(S(C)=O)cc1` (stereo unspecified) the Potency was “inactive”. With `CC(C(=O)O)c1ccc(CC2CCCC2=O)cc1` (stereo unspecified) the Potency was “inactive”. With `FC(F)(F)C(Cl)Br` (stereo unspecified) the Potency was “inactive”. For `NC(=O)CC[C@@H](N)C(=O)O`, the Potency was “inactive”. For `CC(C)(C)C(=O)C(Oc1ccc(Cl)cc1)n1ccnc1` (stereo unspecified), the Potency was “inactive”. In the case of `CC(=O)Oc1ccc(C(=C2CCCCC2)c2ccc(OC(C)=O)cc2)cc1`, the Potency is reported as “inactive”. For `CCCCOc1ccc(CC(=O)NO)cc1`, the Potency was “inactive”. In the case of `Cc1c(F)cc2c(=O)c(C(=O)O)cn3c2c1CCC3C` (stereo unspecified), the Potency is reported as “inactive”. In the case of `O=Cc1ccccc1C=O`, the Potency is reported as “inactive”. In the case of `Oc1cccc(-c2c3nc(c(-c4cccc(O)c4)c4ccc([nH]4)c(-c4cccc(O)c4)c4nc(c(-c5cccc(O)c5)c5ccc2[nH]5)CC4)C=C3)c1`, the Potency is reported as “inactive”. In the case of `Cc1ccc2c(Cl)cc(Cl)c(O)c2n1`, the Potency is reported as “inactive”. For `C#C[C@]1(O)CC[C@H]2[C@@H]3CCc4cc(OC)ccc4[C@H]3CC[C@@]21C`, the Potency was “inactive”. For `CN(C)C(=S)SC(=S)N(C)C`, the Potency was 3160 nM (active). With `CCCCCC1Nc2cc(C(F)(F)F)c(S(N)(=O)=O)cc2S(=O)(=O)N1` (stereo unspecified) the Potency was “inactive”. For `Oc1ccc(CCNCCCCCCNCCc2ccccc2)cc1O`, the Potency was “inactive”. In the case of `CC1(C)O[C@@H]2C[C@H]3[C@@H]4CCC5=CC(=O)CC[C@]5(C)[C@@]4(F)[C@@H](O)C[C@]3(C)[C@]2(C(=O)CCl)O1`, the Potency is reported as “inactive”. In the case of `CC(=O)OC[C@H]1O[C@@](COC(C)=O)(O[C@H]2O[C@H](COC(C)=O)[C@@H](OC(C)=O)[C@H](OC(C)=O)[C@H]2OC(C)=O)[C@@H](OC(C)=O)[C@@H]1OC(C)=O`, the Potency is reported as “inactive”. In the case of `N[C@@H](CSSC[C@H](N)C(=O)O)C(=O)O`, the activity change, negative = cytotoxicity is reported as 2.73% [at 0.573 µM]. For `Cc1cc(O)c(C(C)C)cc1Cl`, the Potency was “inactive”. In the case of `CCCc1ncc(C[n+]2ccccc2C)c(N)n1`, the Potency is reported as “inactive”. With `CCCCC(=O)O[C@]1(C(=O)CO)[C@@H](C)C[C@H]2[C@@H]3CCC4=CC(=O)C=C[C@]4(C)[C@@]3(F)[C@@H](O)C[C@@]21C` the Potency was “inactive”. With `NC(CSCC(=O)O)C(=O)O` (stereo unspecified) the Potency was “inactive”. With `C/C(=C(\CCOP(=O)(O)O)SC(=O)c1ccccc1)N(C=O)Cc1cnc(C)nc1N` the outcome was “inactive [at 5.34 µM]”. For `CC1(C)OC[C@@H](COC(=O)CCc2ccc(OC[C@@H](O)CNCCNC(=O)N3CCOCC3)cc2)O1`, the Potency was “inactive”. For `NS(=O)(=O)c1cc2c(cc1Cl)NC(CSCc1ccccc1)=NS2(=O)=O`, the Potency was “inactive”. For `O=c1ccc2ccccc2o1`, the Potency was “inactive”. With `CCN1CCCC(OC(=O)C(c2ccccc2)c2ccccc2)C1` (stereo unspecified) the Potency was “inactive”. With `COc1ccc2c(c1OC)C(=O)O[C@@H]2[C@H]1c2c(cc3c(c2OC)OCO3)CCN1C` the Potency was “inactive”. In the case of `C[C@H]1NCc2cc(-c3ccc4c(=O)c(C(=O)O)cn(C5CC5)c4c3OC(F)F)ccc21`, the Potency is reported as “inactive”. With `C[C@]12C=CC(=O)C=C1CC[C@H]1[C@@H]3C[C@@H](O)[C@](O)(C(=O)CO)[C@@]3(C)C[C@H](O)[C@@]12F` the Potency was “inactive”. For `CSc1ccc(C(=O)c2[nH]c(=O)[nH]c2C)cc1`, the Potency was “inactive”.

Experiment: Primary qHTS for inhibitors of MERS-S pseudo-typed particle cell entry (AID 1479149); further: nearly all actives have a fitted effect of over 60% in size
Settings: MERS-S pseudotyped particle entry, luciferase; series mostly up to 57.1 µM
In the case of `C[C@H](N)C(=O)N[C@@H](C)C(=O)NC1[C@H]2CN(c3nc4c(cc3F)c(=O)c(C(=O)O)cn4-c3ccc(F)cc3F)C[C@@H]12` (stereo partly specified), the Potency is reported as “inactive”. In the case of `CC(C)(C)C(=O)OCOC(=O)[C@@H]1N2C(=O)[C@@H](NC(=O)[C@H](N)c3ccccc3)[C@H]2SC1(C)C`, the Potency is reported as “inactive”. In the case of `C[C@]12CC[C@@H]3c4ccc(O)cc4CC[C@H]3[C@@H]1C[C@@H](O)[C@@H]2O`, the Potency is reported as “inactive”. For `COc1ccccc1N1CCN(CCCNc2cc(=O)n(C)c(=O)n2C)CC1`, the Potency was “inactive”. In the case of `CO/N=C(/C(=O)N[C@@H]1C(=O)N2C(C(=O)O)=C(Cn3nnc(C)n3)CS[C@H]12)c1csc(N)n1`, the Potency is reported as “inactive”. For `CCCCC/C=C\C/C=C\CCCCCCCC(=O)NC(C)c1ccccc1` (stereo unspecified), the Potency was “inactive”. For `CC(C)C(=O)OCc1cccc(OC(=O)[C@@H]2N3C(=O)[C@@H](NC(=O)Cc4ccccc4)[C@H]3SC2(C)C)c1`, the Potency was “inactive”. For `CC1=C(CC(=O)O)c2cc(F)ccc2/C1=C\c1ccc(S(C)=O)cc1` (stereo unspecified), the Potency was “inactive”. In the case of `CC(C(=O)O)c1ccc(CC2CCCC2=O)cc1` (stereo unspecified), the Potency is reported as “inactive”. For `FC(F)(F)C(Cl)Br` (stereo unspecified), the Potency was “inactive”. For `NC(=O)CC[C@@H](N)C(=O)O`, the Potency was “inactive”. In the case of `CC(C)(C)C(=O)C(Oc1ccc(Cl)cc1)n1ccnc1` (stereo unspecified), the Potency is reported as “inactive”. With `CC(=O)Oc1ccc(C(=C2CCCCC2)c2ccc(OC(C)=O)cc2)cc1` the Potency was “inactive”. With `CCCCOc1ccc(CC(=O)NO)cc1` the Potency was “inactive”. In the case of `Cc1c(F)cc2c(=O)c(C(=O)O)cn3c2c1CCC3C` (stereo unspecified), the Potency is reported as “inactive”. With `O=Cc1ccccc1C=O` the Potency was “inactive”. For `Oc1cccc(-c2c3nc(c(-c4cccc(O)c4)c4ccc([nH]4)c(-c4cccc(O)c4)c4nc(c(-c5cccc(O)c5)c5ccc2[nH]5)CC4)C=C3)c1`, the Potency was “inactive”. With `Cc1ccc2c(Cl)cc(Cl)c(O)c2n1` the Potency was “inactive”. With `C#C[C@]1(O)CC[C@H]2[C@@H]3CCc4cc(OC)ccc4[C@H]3CC[C@@]21C` the Potency was “inactive”. With `CN(C)C(=S)SC(=S)N(C)C` the Potency was 1000 nM (active). With `CCCCCC1Nc2cc(C(F)(F)F)c(S(N)(=O)=O)cc2S(=O)(=O)N1` (stereo unspecified) the Potency was “inactive”. For `Oc1ccc(CCNCCCCCCNCCc2ccccc2)cc1O`, the Potency was “inactive”. For `CC1(C)O[C@@H]2C[C@H]3[C@@H]4CCC5=CC(=O)CC[C@]5(C)[C@@]4(F)[C@@H](O)C[C@]3(C)[C@]2(C(=O)CCl)O1`, the Potency was “inactive”. For `CC(=O)OC[C@H]1O[C@@](COC(C)=O)(O[C@H]2O[C@H](COC(C)=O)[C@@H](OC(C)=O)[C@H](OC(C)=O)[C@H]2OC(C)=O)[C@@H](OC(C)=O)[C@@H]1OC(C)=O`, the Potency was “inactive”. In the case of `N[C@@H](CSSC[C@H](N)C(=O)O)C(=O)O`, the outcome is reported as “inactive [at 0.573 µM]”. In the case of `Cc1cc(O)c(C(C)C)cc1Cl`, the Potency is reported as “inactive”. For `CCCc1ncc(C[n+]2ccccc2C)c(N)n1`, the Potency was “inactive”. In the case of `CCCCC(=O)O[C@]1(C(=O)CO)[C@@H](C)C[C@H]2[C@@H]3CCC4=CC(=O)C=C[C@]4(C)[C@@]3(F)[C@@H](O)C[C@@]21C`, the Potency is reported as “inactive”. With `NC(CSCC(=O)O)C(=O)O` (stereo unspecified) the Potency was “inactive”. With `C/C(=C(\CCOP(=O)(O)O)SC(=O)c1ccccc1)N(C=O)Cc1cnc(C)nc1N` the outcome was “inactive [at 5.34 µM]”. With `CC1(C)OC[C@@H](COC(=O)CCc2ccc(OC[C@@H](O)CNCCNC(=O)N3CCOCC3)cc2)O1` the Potency was “inactive”. For `NS(=O)(=O)c1cc2c(cc1Cl)NC(CSCc1ccccc1)=NS2(=O)=O`, the Potency was “inactive”. In the case of `O=c1ccc2ccccc2o1`, the Potency is reported as “inactive”. With `CCN1CCCC(OC(=O)C(c2ccccc2)c2ccccc2)C1` (stereo unspecified) the Potency was “inactive”. In the case of `COc1ccc2c(c1OC)C(=O)O[C@@H]2[C@H]1c2c(cc3c(c2OC)OCO3)CCN1C`, the Potency is reported as “inactive”. With `C[C@H]1NCc2cc(-c3ccc4c(=O)c(C(=O)O)cn(C5CC5)c4c3OC(F)F)ccc21` the Potency was “inactive”. In the case of `C[C@]12C=CC(=O)C=C1CC[C@H]1[C@@H]3C[C@@H](O)[C@](O)(C(=O)CO)[C@@]3(C)C[C@H](O)[C@@]12F`, the Potency is reported as “inactive”. In the case of `CSc1ccc(C(=O)c2[nH]c(=O)[nH]c2C)cc1`, the Potency is reported as “inactive”.
